Results as given in PubChem BioAssay (NCI).
About 79,000 compounds went through this panel and 15% of them were active in at least one assay; those are over-represented in the sample as a whole. Unmarked numbers belong to inactive results. The source made the active and inactive calls. Rule as the data show it: active = growth inhibition above about 70%; inactive = the rest.

Columns and labels:
[1] = NCI Yeast Anticancer Drug Screen. Data for the rad50 strain (AID 155);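 also: 0% = growth of vehicle-only cultures of the same strain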; conditions: S. cerevisiae rad50 strain growth inhibition, hits give high values
Method in brief: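 DNA repair mutant yeast, compound exposure, growth read-out; inhibition is taken relative to vehicle.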

[2] = NCI Yeast Anticancer Drug Screen. Data for the mec2-1 strain (AID 157); conditions: S. cerevisiae mec2-1 strain, hits give high values
Method in brief: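 Each compound was tested on mec2-1 yeast, a strain altered in DNA damage repair or cell cycle control. Growth inhibition is reported relative to vehicle.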

[3] = NCI Yeast Anticancer Drug Screen. Data for the sgs1 mgt1 strain (AID 161);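 also: 0% = growth of cultures given vehicle only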; conditions: S. cerevisiae sgs1 mgt1 strain, hits give high values
Method in brief: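 Read-out: growth inhibition vs vehicle controls. Cells: mutant yeast strain deficient in DNA damage repair.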

[4] = NCI Yeast Anticancer Drug Screen. Data for the cln2 rad14 strain (AID 165);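 also: 0% = growth equal to vehicle treated cultures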; conditions: S. cerevisiae cln2 rad14 strain, hits give high values
Method in brief: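 Test compounds were added to cln2 rad14 yeast cultures; inhibition of growth was then determined by comparison with vehicle treatment.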

[5] = NCI Yeast Anticancer Drug Screen. Data for the bub3 strain (AID 167); conditions: S. cerevisiae bub3 mutant strain, hits give high values
Method in brief: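 In this screen, a yeast mutant lacking normal mitotic checkpoint function is challenged with compound. Relative growth versus vehicle gives the inhibition value.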

[6] = NCI Yeast Anticancer Drug Screen. Data for the mlh1 rad18 strain (AID 175); conditions: S. cerevisiae mlh1 rad18 strain growth inhibition, hits give high values
Method in brief: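 Inhibition values reflect reduced growth of mutant yeast versus vehicle-treated controls following compound exposure; the mutations affect DNA damage repair.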

[7] = at 5.0 µM (retest, dose inferred, filed as 0.5)
[8] = at 50.0 µM (retest, dose inferred, filed as 5.0)

| SMILES | growth inhibition [1, 7] | growth inhibition [1, 8] | growth inhibition ([1]; at 50.0 µM) | growth inhibition [2, 7] | growth inhibition [2, 8] | growth inhibition ([2]; at 50.0 µM) | growth inhibition [3, 7] | growth inhibition [3, 8] | growth inhibition ([3]; at 50.0 µM) | growth inhibition [4, 7] | growth inhibition [4, 8] | growth inhibition ([4]; at 50.0 µM) | growth inhibition [5, 7] | growth inhibition [5, 8] | growth inhibition ([5]; at 50.0 µM) | growth inhibition [6, 7] | growth inhibition [6, 8] | growth inhibition ([6]; at 50.0 µM) |
| --- | --- | --- | --- | --- | --- | --- | --- | --- | --- | --- | --- | --- | --- | --- | --- | --- | --- | --- |
| O=[N+]([O-])c1cccc2nc3ccccc3c(NCCO)c12 | 78% (active) | 94% (active) | 86.8% (active) | 84% (active) | 98% (active) | 92% (active) | 82% (active) | 95% (active) | 91.5% (active) | 89% (active) | 96% (active) | 92% (active) | 28% | 94% (active) | 87.2% (active) | 89% (active) | 96% (active) | 86.6% (active) |
| O=S(=O)(Nc1ccnn1-c1ccccc1)c1ccc(N=Cc2c3ccccc3nc3cc(Cl)ccc23)cc1 | 22% | 29% | 96.8% (active) | 12% | 12% | 96.7% (active) | 10% | 7% | 96.4% (active) | -1% | -1% | 68.7% | 17% | 17% | 67.9% | 10% | 19% | 97.5% (active) |
| O=C1c2c(O)ccc(O)c2C(=O)c2c(O)ccc(O)c21 | -23% | 22% | 21.4% | 1% | -12% | 18.2% | -12% | 10% | 12.3% | -10% | -2% | 41% | -14% | 8% | 16.5% | 8% | -2% | 4.25% |
| O=C1CC(=S)NC(=S)N1 | -2% | -6% | 12.8% | 0% | -1% | -1.7% | -1% | -2% | -15% | -5% | -6% | -26% | -2% | -8% | -10.4% | -3% | -5% | 40.2% |
| O=C=Nc1ccccc1-c1ccc([N+](=O)[O-])cc1Cl | -1% | 20% | 73.2% (active) | 32% | 62% | 37.6% | 8% | 44% | 21.9% | -5% | -2% | 68.8% | 36% | 42% | 83.7% (active) | 40% | 62% | 84.2% (active) |
| CCOC(=O)C[n+]1c(C)cc(-c2ccccc2)cc1C | -2% | 1% | 13.6% | 7% | -15% | 6.3% | -1% | -3% | 12.2% | -1% | 2% | 28.1% | 24% | -4% | 14.2% | 9% | 21% | 7.55% |
| O=C(O)C(CS)Nc1c2ccccc2nc2ccccc12 (configuration not stated) | 17% | 88% (active) | 88.6% (active) | 10% | 64% | 39.5% | 11% | 76% (active) | 65% | 17% | 47% | 68.5% | -5% | 71% (active) | 37.5% | 16% | 81% (active) | 91.2% (active) |
| CCCCCCCCCCCCCCCCCC(=O)OCC(COC(=O)CCCN)OC(=O)CCCN (configuration not stated) | 18% | 99% (active) | 98.7% (active) | 9% | 99% (active) | 97.5% (active) | 3% | 99% (active) | 98% (active) | 5% | 96% (active) | 69% | 5% | 99% (active) | 98.6% (active) | 32% | 99% (active) | 97.5% (active) |
| C[Si](C)(c1ccccc1)C1CC(=O)CC(=O)C1 | 41% | 54% | 49.9% | 26% | 65% | 55.2% | 47% | 50% | 69.5% | 29% | 39% | 65.1% | 38% | 53% | 56% | 44% | 63% | 48.8% |
| CN(C)c1cccc(F)c1C(=O)NC(=O)Nc1ccc(Cl)cc1 | 2% | 3% | 79.7% (active) | 1% | 4% | 75.7% (active) | 0% | 7% | 85.9% (active) | 51% | -2% | 72% (active) | 1% | 11% | 83% (active) | 17% | -2% | 91.5% (active) |
| COc1ccc(/C=c2\sc3nnc(CCC(=O)Nc4cccc(C(F)(F)F)c4)n3c2=O)cc1 | -2% | 28% | 29.9% | 0% | 43% | 53.4% | -2% | 51% | 44.9% | 1% | 21% | 22.1% | 0% | 38% | 29.6% | -3% | 47% | 76.8% (active) |
| NC(=O)NC(CC(=O)O)C(=O)O (configuration not stated) | -6% | 12% | -19.9% | -7% | -4% | -4.35% | -8% | -5% | -6% | -3% | -4% | 65.8% | 3% | -6% | -29.8% | -8% | 4% | -1.7% |
| CS(=O)(=O)OCCCN(CCCOS(C)(=O)=O)c1ccc(C=Nc2ccc(-c3csc(COc4ccc(Br)cc4Br)n3)cc2)cc1 | 18% | 83% (active) | 86.3% (active) | 6% | 83% (active) | 92.8% (active) | 13% | 82% (active) | 90% (active) | 0% | 83% (active) | 85.8% (active) | 5% | 90% (active) | 89.2% (active) | 17% | 85% (active) | 90.7% (active) |
| C=C(C)C(=O)OC1CC2=CC(CC3(C)OC3C3OC(=O)C(=C)C13)OC2=O (configuration not stated) | 1% | 19% | 88.8% (active) | 3% | 37% | 87% (active) | 4% | 35% | 57.6% | 8% | 15% | 30.5% | 1% | 43% | 78.8% (active) | 4% | 51% | 50.5% |
| Nc1ccccc1OCC(O)CN1CCN(Cc2ccccc2)CC1 (configuration not stated) | -7% | 23% | 72.1% (active) | -4% | 15% | 41% | -11% | 42% | 75.6% (active) | -4% | 17% | 16% | -1% | 9% | 23.9% | 14% | 55% | 22.5% |
| Clc1ccccc1CN1COc2c(ccc3cccnc23)C1 | 9% | 21% | 69% | 12% | 16% | 32.9% | 7% | 51% | 55.5% | 0% | 44% | 13.3% | 7% | 31% | 26.1% | 19% | 72% (active) | 41.6% |
| CCCCN(C)C(=S)N/N=C(\C)c1ccccn1 | 56% | 99% (active) | 99.5% (active) | 73% (active) | 100% (active) | 99.8% (active) | 97% (active) | 99% (active) | 99.7% (active) | 95% (active) | 98% (active) | 99.5% (active) | 92% (active) | 99% (active) | 99.5% (active) | 98% (active) | 99% (active) | 99.7% (active) |
| CCN1/C(=C\c2cc[n+](CC)c3ccccc23)C=Cc2ccccc21 | -3% | 96% (active) | 42.4% | 2% | 96% (active) | 51.5% | -1% | 86% (active) | 32.4% | -8% | 96% (active) | -31.4% | 6% | 97% (active) | 68.8% | 1% | 97% (active) | 53.4% |
| O=C1c2ccccc2-c2ccccc2C(=O)C1(Br)Br | -5% | 8% | 89.8% (active) | -1% | -5% | 91.1% (active) | 3% | -11% | 88.3% (active) | -8% | -4% | 47.3% | -7% | -18% | 66.7% | 0% | -7% | 96.4% (active) |
